High-throughput results as filed in PubChem.
Tau fibril FP = inhibitors of human tau fibril formation. P10636. Potency, µM (doses to about 57.7 µM), inactives show at the highest dose activity, negative = inhibition, actives largely listed as inhibitors. K18 P301L tau heparin fibrillization, Alexa594 FP, 6 h. 280,000 compounds, 0.39% hits; further: potency means the concentration at half of the fitted maximal effect; nearly all actives have a fitted effect of over 55% in size
Target sequence (P10636 561-689 P618L limits assumed): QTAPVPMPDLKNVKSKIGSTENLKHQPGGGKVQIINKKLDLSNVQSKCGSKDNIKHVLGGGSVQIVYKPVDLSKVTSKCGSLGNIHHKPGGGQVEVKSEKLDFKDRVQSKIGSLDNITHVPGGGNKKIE
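Recombinant K18 P301L […], labeled with Alexa 594 at 0.24 uM over 15 uM unlabeled; heparin inducer 20 uM final; 37 C, 6 hr; FP endpoint.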
Tau fibril ThT = blocks human tau fibril formation measured by thioflavin T; AID 1460; recombinant tau K18 P301L, heparin-induced fibrillization, ThT fluorescence; Potency, µM (titrated, usually from 57.4 µM), for the others: at the highest dose activity, negative = inhibition, actives largely listed as inhibitors; 270,000 compounds, 2.1% hits; P10636; further: potency means the concentration at half of the fitted maximal effect; nearly all actives have a fitted effect of over 55% in size
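Using a mix of unlabeled (15 uM) and Alexa 594-labeled (0.24 uM) tau K18 P301L, heparin-triggered fibrillization over 6 hr at 37 C was scored by ThT fluorescence.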
FBPA coupling cs = inhibits coupling enzyme system, counter-screen for aldolase hits; coupling enzyme system counterscreen, AmpLite Red fluorescence; activity change, negative = inhibition, % at 58.2 µM, hits read low; 290,000 compounds, 0.67% hits; AID 2472; in the data active means activity change below about -30%
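Final compound at 57.5 uM, incubated 10 min at RT with coupling enzyme reagent (glyceraldehyde-3-phosphate), then 20 min with substrate and AmpLite Red detection. Fluorescence read at 525/598 nm; tests interference with the coupling assay, not aldolase inhibition.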
Tau fluor cs = counter-screen for tau fibril formation inhibitors. tau K18 P301L Alexa594 fluorescence, heparin fibrillization. Potency, µM (highest dose often 57.7 µM), inactives show at the highest dose activity change, negative = decrease. 280,000 compounds, 0.93% hits. AID 1463; further: potency means the concentration at half of the fitted maximal effect; nearly all actives have a fitted effect of over 55% in size
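Human tau K18 P301L (15 uM unlabeled, 0.24 uM Alexa 594-labeled) in 100 mM sodium acetate pH 7 with 20 uM heparin, 6 hr at 37 C. ThT 30 uM added, 1 hr ambient; Alexa 594 FP and total fluorescence read at 555/632 nm.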
Sfp PPTase inh = inhibitors of Bacillus subtilis Sfp phosphopantetheinyl transferase; Potency, µM, inactives show largest response in the series, negative = inhibition, most hits filed as inhibitors; 310,000 compounds, 3.5% hits; Biochemical Sfp PPTase activity, qHTS; AID 1490; Q9F4F7;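 further: the enzyme is Sfp with the accession as filed and its product quenches rhodamine fluorescence; potency means the concentration at half of the fitted maximal effect; 0% = enzyme reaction without inhibitor and -100% = no enzyme wells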
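Reaction rates are the 30-min fluorescence difference (ex 525, em 598 nm) in wells containing 15 nM Sfp, 5 uM rhodamine-CoA and 12.5 uM BHQ-2-YbbR at pH 7.6 with 10 mM MgCl2.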
* = called active by the depositor; ! = not confirmed by another sample; [ ] = remark or other dose. A selection: hits, their analogues and other compounds. The true share with any hit is near 5.2%. Unless noted, the call rests on the fitted dose curve; in most records, active means well fitted curve in the direction sought with a large enough effect; inconclusive means small, poorly fitted or top-dose-only effect, or another doubt; inactive means no such curve, though single readings can be large; an effect the other way counts as inactive or inconclusive. Unless noted, on the % scale 0 is the no-effect control and ±100 the full control effect.

COC(=O)C1=C(C)N(Cc2ccccc2)C(=NCc2cccc(C(F)(F)F)c2)N[C@H]1c1cccc(F)c1 was read as FBPA coupling cs -2.1 and Sfp PPTase inh 56.2µM*.
For COc1ccc(-n2c(-c3ccc(Cl)cc3Cl)n[nH]c2=S)c(OC)c1 the results were FBPA coupling cs -1.5 and Sfp PPTase inh 15.6%.
For COc1ccc(N2Cc3cccc(C(=O)NC(C)CCc4ccco4)c3C2=O)cc1 (stereo not drawn) the results were Tau fibril FP -12.3%, Tau fibril ThT inconclusive, FBPA coupling cs 4.5, Tau fluor cs -13.7% and Sfp PPTase inh 44.7µM*.
COc1ccc(CN2COc3ccc4c(-c5ccc(OC)cc5)cc(=O)oc4c3C2)cc1 was read as Tau fibril FP 0.4%, Tau fibril ThT inconclusive and Tau fluor cs -23.2%.
For Cc1cc(C(=O)CSc2ncccn2)c(C)n1Cc1ccco1 the results were Tau fibril FP 1.4%, Tau fibril ThT -0.4%, FBPA coupling cs -4.0, Tau fluor cs 6.0% and Sfp PPTase inh 56.2µM*.
Screening CCOc1ccc(-c2cc(C(=O)NCc3ccc(OCC)c(OC)c3)[nH]n2)cc1 returned Tau fibril FP -1.3%, Tau fibril ThT 5.1% and Tau fluor cs 2.0%.
For CCOC(=O)C(CC)Sc1ncnc2c1c(-c1ccccc1)cn2-c1ccc(OC)cc1 (stereo not drawn) the results were Tau fibril FP -10.7%, Tau fibril ThT -5.4% and Tau fluor cs -22.9%.
For CCn1c2ccccc2c2cc(NC(=O)CSc3nnc(-c4ccc(OC)c(OC)c4)n3N)ccc21 the results were Tau fibril FP 13.4%, Tau fibril ThT inconclusive, FBPA coupling cs -2.0, Tau fluor cs inconclusive and Sfp PPTase inh 12.7%.
Cn1c(=O)c(C#N)c(-c2ccc(F)cc2)c2cc(C(=O)c3cc(Cl)cc(Cl)c3O)cnc21 was read as Tau fibril FP 1.4%, Tau fibril ThT 14.1µM*, FBPA coupling cs -0.7, Tau fluor cs -24.4% and Sfp PPTase inh 44.7µM*.
N#CC1=C(c2ccccc2)/C(=C/c2ccccc2)OC1=O was read as Tau fibril FP 8.5%, Tau fibril ThT -25.2%, FBPA coupling cs -0.1, Tau fluor cs inconclusive and Sfp PPTase inh inconclusive.
Screening N#C/C(=N\Nc1ccc(Cl)cc1)C(=O)c1ccsc1 returned Tau fibril FP 3.1%, Tau fibril ThT 5.01µM*, FBPA coupling cs -0.2, Tau fluor cs inconclusive and Sfp PPTase inh 7.6%.
For Cc1cccc(-c2cc3nc4c(c(N5CCOCC5)n3n2)CCCC4)c1 the results were Tau fibril FP -1.1%, Tau fibril ThT inconclusive, FBPA coupling cs 3.6, Tau fluor cs -10.0% and Sfp PPTase inh inconclusive.
`Cc1ccc(NS(=O)(=O)c2ccccc2Cl)c2c1CC(C)(C)O2` gave Tau fibril FP -3.2%, Tau fibril ThT -17.4%, Tau fluor cs -17.9% and Sfp PPTase inh -1.9%.
For COc1ccc(C(=O)Oc2ccc(C(c3c(C)[nH][nH]c3=O)c3c(C)[nH][nH]c3=O)cc2)cc1 the results were Tau fibril FP -16.3%, Tau fibril ThT inconclusive and Tau fluor cs -18.8%.
For COC(=O)C1=C(C(=O)OC)SC(=C2C(=S)C(C)(C)N(C(=O)CC(C)C)c3ccccc32)S1 the results were Tau fibril FP inconclusive, Tau fibril ThT 1.12µM*, FBPA coupling cs 4.1, Tau fluor cs inconclusive and Sfp PPTase inh inconclusive.
Cc1oc2ncn(CC(C)C)c(=O)c2c1C(=O)Nc1cccc(C(F)(F)F)c1 was read as Tau fibril FP -1.5%, Tau fibril ThT 2.4% and Tau fluor cs -11.2%.
COc1ccccc1NC(=O)Cn1c(=O)n(Cc2ccco2)c(=O)c2oc3ccccc3c21 was read as Tau fibril FP inconclusive, Tau fibril ThT 18.1% and Tau fluor cs 4.4%.
COC(=O)c1ccc2c(=O)n(CCCCCC(=O)N3CCN(c4ccc(OC)cc4)CC3)c(=O)[nH]c2c1 was read as Tau fibril FP 10.5%, Tau fibril ThT inconclusive and Tau fluor cs -20.7%.
Screening CCCCS(=O)(=O)c1oc(-c2ccc(F)cc2)nc1S(=O)(=O)c1ccccc1 returned Tau fibril FP -31.4%, Tau fibril ThT -7.1% and Tau fluor cs -12.6%.
COc1ccc(OC)c(/C=N/NC(=O)c2cc3c(OC)cc(OC)cc3[nH]2)c1 was read as Tau fibril FP inconclusive, Tau fibril ThT 5.01µM*, FBPA coupling cs 4.0, Tau fluor cs 8.91µM*[quencher] and Sfp PPTase inh 18.6%.
Screening CCOc1ccc(S(=O)(=O)Nc2cc3c(C(=O)OCc4ccccc4)c(C)oc3c3ccccc23)cc1 returned Tau fibril FP -11.2%, Tau fibril ThT 2.9% and Tau fluor cs -26.8%.
COC(=O)CCCC1=CC2=CC(=O)C(C)(OC(=O)c3cccs3)C(=O)C2=CN1Cc1ccc2c(c1)OCO2 (stereo not drawn) was read as Tau fibril FP inconclusive, Tau fibril ThT 12.6µM*!, FBPA coupling cs -20.0, Tau fluor cs -8.0%[11.6 µM] and Sfp PPTase inh -17.3%.
Screening COc1cc(/C=C2\SC(=S)N(NS(=O)(=O)c3ccc(C)cc3)C2=O)ccc1O returned Tau fibril FP 6.5%, Tau fibril ThT 10µM*, FBPA coupling cs 11.2, Tau fluor cs -15.9% and Sfp PPTase inh -10.8%.
Screening CC1=C(C(=O)OCc2ccccc2)C(c2ccc([N+](=O)[O-])cc2)NC(=O)N1CCCCCC(=O)O (stereo not drawn) returned Tau fibril FP 4.3%, Tau fibril ThT -17.9%, FBPA coupling cs 3.0, Tau fluor cs -10.8% and Sfp PPTase inh 44.7µM*!.
For O=C(NN1C(=O)/C(=C/c2cccs2)SC1=S)c1ccccc1 the results were Tau fibril FP -2.6%, Tau fibril ThT inconclusive, FBPA coupling cs -0.2, Tau fluor cs -28.5% and Sfp PPTase inh -3.7%.
For Cc1cccc(-n2cnc(C(=O)O)c2)n1 the results were Tau fibril FP -6.0%, Tau fibril ThT -5.4%, FBPA coupling cs 6.0, Tau fluor cs -2.1% and Sfp PPTase inh 56.2µM*.
Cc1ccc(C(=O)NCCn2c(N)c(C#N)c3nc4ccccc4nc32)cc1 was read as Tau fibril FP -3.2%, Tau fibril ThT -5.0%, FBPA coupling cs -0.9, Tau fluor cs -14.2% and Sfp PPTase inh 4.2%.
Screening COC(=O)c1cc(S(=O)(=O)N2CCN(c3ccc(C)cc3C)CC2)cn1C returned Tau fibril FP -0.6%, Tau fibril ThT -7.2% and Tau fluor cs -12.2%.
COc1ccc(C2=NN(C(=O)c3cccs3)C(O)(C(F)(F)F)C2)cc1 (stereo not drawn) was read as Tau fibril FP -1.6%, Tau fibril ThT inconclusive, FBPA coupling cs -0.3, Tau fluor cs inconclusive and Sfp PPTase inh 44.7µM*.
For CC(=O)NNC(=S)NC(=O)c1ccccc1 the results were Tau fibril FP -1.3%, Tau fibril ThT -4.9%, FBPA coupling cs -0.6, Tau fluor cs 2.6% and Sfp PPTase inh 17.8µM*.
`CC(=O)Oc1cc2c(C(C)=O)coc2c2ccccc12` gave Tau fibril FP -4.7%, Tau fibril ThT -6.3%, FBPA coupling cs -1.4, Tau fluor cs 0.2% and Sfp PPTase inh -1.8%.
For COC(=O)[C@@]1(Cc2ccccc2)[C@H]2c3cc(C(=O)N4CCCC4)n(Cc4ccc(OC)c(OC)c4)c3C[C@H]2CN1C(=O)c1ccccc1 the results were Tau fibril FP -2.0%, Tau fibril ThT inconclusive, FBPA coupling cs -2.4, Tau fluor cs -11.2% and Sfp PPTase inh -2.4%.
